# Columns and labels:
# Test in all cases: DAPPL (digital affinity profiling via proximity ligation, sequencing); 10 mM Tris-HCl pH 7.5, 50 mM NaCl, 1 mM DTT, 4% glycerol, room temperature, 30 min; GST-TFs on glutathione beads, 16-mer random dsDNA library, 0.1% formaldehyde crosslink after washing; high values mean tight binding
# Settings in all cases: protein: recombinant; tags: N-terminal GST; dsDNA, one strand shown
# FLI1 = target: T1, FLI1 (Homo sapiens, UniProt Q01543 1-452)
# T1 sequence: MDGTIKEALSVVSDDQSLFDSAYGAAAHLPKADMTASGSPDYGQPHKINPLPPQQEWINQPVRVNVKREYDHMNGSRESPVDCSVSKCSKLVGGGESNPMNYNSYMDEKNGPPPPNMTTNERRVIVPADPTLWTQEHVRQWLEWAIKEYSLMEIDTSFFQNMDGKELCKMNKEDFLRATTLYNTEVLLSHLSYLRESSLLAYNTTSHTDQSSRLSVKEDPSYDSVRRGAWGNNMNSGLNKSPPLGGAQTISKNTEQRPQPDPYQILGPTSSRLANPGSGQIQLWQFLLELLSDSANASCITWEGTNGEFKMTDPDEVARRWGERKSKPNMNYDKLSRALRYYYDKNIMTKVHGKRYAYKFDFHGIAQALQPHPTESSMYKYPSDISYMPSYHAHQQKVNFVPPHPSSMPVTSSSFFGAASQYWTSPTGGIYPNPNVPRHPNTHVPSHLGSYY
# How it was run: (§1)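 After expression in yeast as GST fusions, human transcription factors were bound to glutathione beads, DNA-barcoded and mixed with a tag-only sample. The pools were incubated with 200 nmole of a 16-mer random double-stranded DNA library in Tris/NaCl/DTT/glycerol buffer (30 min, room temperature), washed and crosslinked with 0.1% formaldehyde. Proximity ligation with BsaI/T4 ligase ran for 1 h at 37 °C, before PCR amplification and sequencing on an Illumina NextSeq500. Binding signal is a hexamer's read frequency for a factor divided by its frequency for the tag-only sample.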
# ELK1 = target: T2, ELK1 (Homo sapiens, UniProt P19419 1-428)
# T2 sequence: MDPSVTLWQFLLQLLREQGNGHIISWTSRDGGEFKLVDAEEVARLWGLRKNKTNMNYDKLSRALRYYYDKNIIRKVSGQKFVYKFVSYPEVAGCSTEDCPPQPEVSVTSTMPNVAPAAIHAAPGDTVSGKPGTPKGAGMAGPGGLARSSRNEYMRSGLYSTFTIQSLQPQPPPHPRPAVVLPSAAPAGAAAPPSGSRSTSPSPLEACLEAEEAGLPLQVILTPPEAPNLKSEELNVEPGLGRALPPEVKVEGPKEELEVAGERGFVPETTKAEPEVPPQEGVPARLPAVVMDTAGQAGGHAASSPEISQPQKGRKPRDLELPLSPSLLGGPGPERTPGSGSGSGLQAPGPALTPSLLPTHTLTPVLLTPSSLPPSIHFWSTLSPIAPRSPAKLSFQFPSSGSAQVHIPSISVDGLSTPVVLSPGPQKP
# How it was run: as §1
# GABPA = target: T3, GABPA (Homo sapiens, UniProt Q06546 1-454)
# T3 sequence: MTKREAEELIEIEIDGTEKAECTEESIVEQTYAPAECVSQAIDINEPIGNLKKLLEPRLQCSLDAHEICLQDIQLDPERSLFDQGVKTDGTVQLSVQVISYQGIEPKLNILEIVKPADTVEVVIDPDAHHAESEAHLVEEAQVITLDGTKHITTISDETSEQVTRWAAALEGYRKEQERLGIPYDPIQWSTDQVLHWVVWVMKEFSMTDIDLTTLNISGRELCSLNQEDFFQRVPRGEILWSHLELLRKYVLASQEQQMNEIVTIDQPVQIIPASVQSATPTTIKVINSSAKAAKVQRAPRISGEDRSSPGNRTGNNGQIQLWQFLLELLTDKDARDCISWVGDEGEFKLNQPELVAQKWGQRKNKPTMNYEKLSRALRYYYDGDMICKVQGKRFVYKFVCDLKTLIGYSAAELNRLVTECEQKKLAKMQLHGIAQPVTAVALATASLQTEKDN
# How it was run: as §1
# ERG = target: T4, ERG (Homo sapiens, UniProt P11308 1-479)
# T4 sequence: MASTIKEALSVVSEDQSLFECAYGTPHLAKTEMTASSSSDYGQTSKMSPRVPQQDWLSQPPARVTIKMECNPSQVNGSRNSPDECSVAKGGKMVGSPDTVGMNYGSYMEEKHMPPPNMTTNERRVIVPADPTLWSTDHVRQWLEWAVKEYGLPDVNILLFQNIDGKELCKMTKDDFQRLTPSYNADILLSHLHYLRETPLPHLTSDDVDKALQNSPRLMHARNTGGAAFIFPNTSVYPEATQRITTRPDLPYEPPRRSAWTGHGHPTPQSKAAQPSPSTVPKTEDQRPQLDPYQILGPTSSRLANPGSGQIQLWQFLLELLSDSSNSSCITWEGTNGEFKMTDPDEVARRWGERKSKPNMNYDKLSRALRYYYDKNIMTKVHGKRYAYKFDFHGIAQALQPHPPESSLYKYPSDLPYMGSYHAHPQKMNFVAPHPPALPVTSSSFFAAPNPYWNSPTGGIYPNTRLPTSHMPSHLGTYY
# How it was run: as §1
# ELF1 = ELF1 (Homo sapiens, UniProt P32519 1-619)
# How it was run: as §1
# SPI1 = SPI1 (Homo sapiens, UniProt P17947 1-270)
# How it was run: as §1
# SPIB = SPIB (Homo sapiens, UniProt Q01892 1-262)
# How it was run: as §1
# ELK3 = target: T5, ELK3 (Homo sapiens, UniProt P41970 1-407)
# T5 sequence: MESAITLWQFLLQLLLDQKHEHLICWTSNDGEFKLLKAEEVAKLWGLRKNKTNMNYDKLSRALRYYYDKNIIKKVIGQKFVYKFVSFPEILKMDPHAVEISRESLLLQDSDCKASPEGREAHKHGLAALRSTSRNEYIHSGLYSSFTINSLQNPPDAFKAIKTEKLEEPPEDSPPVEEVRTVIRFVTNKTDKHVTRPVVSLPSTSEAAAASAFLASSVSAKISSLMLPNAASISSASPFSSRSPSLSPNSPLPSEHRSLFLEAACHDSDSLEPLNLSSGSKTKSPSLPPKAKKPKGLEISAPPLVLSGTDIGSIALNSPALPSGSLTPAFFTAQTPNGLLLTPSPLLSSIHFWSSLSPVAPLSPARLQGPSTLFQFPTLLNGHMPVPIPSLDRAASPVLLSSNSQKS
# How it was run: as §1
# FEV = target: T6, FEV (Homo sapiens, UniProt Q99581 1-238)
# T6 sequence: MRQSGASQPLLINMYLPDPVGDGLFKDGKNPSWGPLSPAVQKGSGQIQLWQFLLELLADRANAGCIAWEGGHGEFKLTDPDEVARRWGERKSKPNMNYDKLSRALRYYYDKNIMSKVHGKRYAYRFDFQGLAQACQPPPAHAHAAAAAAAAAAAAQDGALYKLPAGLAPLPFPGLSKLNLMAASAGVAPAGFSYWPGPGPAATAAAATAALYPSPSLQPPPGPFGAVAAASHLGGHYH
# How it was run: as §1
# ETV5 = ETV5 (Homo sapiens, UniProt P41161 1-510)
# How it was run: as §1
# SPIC = target: T7, SPIC (Homo sapiens, UniProt Q8N5J4 1-248)
# T7 sequence: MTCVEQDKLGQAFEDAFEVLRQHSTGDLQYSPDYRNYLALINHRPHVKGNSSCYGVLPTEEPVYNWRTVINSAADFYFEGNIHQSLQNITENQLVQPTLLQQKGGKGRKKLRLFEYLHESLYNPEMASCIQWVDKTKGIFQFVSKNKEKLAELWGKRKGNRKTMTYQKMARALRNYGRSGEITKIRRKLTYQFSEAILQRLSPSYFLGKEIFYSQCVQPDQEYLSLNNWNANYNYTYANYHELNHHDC
# How it was run: as §1
# ELF4 = ELF4 (Homo sapiens, UniProt Q99607 1-663)
# How it was run: as §1
# ELK4 = target: T8, ELK4 (Homo sapiens, UniProt P28324-2 1-405)
# T8 sequence: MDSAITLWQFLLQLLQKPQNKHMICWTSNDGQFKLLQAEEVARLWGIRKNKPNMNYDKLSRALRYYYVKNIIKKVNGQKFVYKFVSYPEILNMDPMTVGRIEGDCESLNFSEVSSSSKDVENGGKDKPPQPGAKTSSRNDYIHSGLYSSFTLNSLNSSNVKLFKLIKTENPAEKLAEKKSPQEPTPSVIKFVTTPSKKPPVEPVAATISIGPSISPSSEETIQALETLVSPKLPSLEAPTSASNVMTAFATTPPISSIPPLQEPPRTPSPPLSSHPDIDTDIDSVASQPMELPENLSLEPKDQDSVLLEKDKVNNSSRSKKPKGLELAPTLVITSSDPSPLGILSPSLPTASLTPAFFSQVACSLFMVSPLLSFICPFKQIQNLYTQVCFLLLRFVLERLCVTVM
# How it was run: as §1
# ETV2 = target: T9, ETV2 (Homo sapiens, UniProt O00321 1-342)
# T9 sequence: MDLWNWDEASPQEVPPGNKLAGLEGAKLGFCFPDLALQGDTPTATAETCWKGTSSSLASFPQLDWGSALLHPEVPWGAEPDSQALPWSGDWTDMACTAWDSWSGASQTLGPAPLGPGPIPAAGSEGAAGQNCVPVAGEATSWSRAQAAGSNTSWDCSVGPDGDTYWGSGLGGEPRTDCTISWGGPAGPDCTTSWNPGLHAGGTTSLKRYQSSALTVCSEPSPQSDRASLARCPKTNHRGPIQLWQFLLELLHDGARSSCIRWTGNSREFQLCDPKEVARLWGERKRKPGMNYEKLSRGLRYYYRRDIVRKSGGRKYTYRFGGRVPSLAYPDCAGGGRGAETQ
# How it was run: as §1
# ELF3 = target: T10, ELF3 (Homo sapiens, UniProt P78545 1-371)
# T10 sequence: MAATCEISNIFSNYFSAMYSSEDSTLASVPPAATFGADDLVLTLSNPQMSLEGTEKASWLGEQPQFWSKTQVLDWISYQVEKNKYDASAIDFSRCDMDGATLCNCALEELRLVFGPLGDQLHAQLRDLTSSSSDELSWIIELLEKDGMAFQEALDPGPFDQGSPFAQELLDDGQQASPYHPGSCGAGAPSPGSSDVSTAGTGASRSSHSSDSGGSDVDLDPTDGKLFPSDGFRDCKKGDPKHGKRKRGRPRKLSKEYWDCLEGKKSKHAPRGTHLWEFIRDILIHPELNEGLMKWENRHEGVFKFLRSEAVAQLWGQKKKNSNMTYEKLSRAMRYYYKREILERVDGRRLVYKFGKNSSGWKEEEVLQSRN
# How it was run: as §1
# Sequence of SPIB (Q01892 whole entry): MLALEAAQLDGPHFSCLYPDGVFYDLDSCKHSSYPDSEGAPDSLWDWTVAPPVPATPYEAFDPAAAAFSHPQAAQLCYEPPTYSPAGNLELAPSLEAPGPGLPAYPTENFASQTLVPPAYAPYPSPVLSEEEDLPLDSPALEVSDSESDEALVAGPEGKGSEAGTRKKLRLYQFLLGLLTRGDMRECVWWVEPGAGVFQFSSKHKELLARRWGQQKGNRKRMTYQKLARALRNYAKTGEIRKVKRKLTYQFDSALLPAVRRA
# Sequence of ETV5 (P41161 whole entry): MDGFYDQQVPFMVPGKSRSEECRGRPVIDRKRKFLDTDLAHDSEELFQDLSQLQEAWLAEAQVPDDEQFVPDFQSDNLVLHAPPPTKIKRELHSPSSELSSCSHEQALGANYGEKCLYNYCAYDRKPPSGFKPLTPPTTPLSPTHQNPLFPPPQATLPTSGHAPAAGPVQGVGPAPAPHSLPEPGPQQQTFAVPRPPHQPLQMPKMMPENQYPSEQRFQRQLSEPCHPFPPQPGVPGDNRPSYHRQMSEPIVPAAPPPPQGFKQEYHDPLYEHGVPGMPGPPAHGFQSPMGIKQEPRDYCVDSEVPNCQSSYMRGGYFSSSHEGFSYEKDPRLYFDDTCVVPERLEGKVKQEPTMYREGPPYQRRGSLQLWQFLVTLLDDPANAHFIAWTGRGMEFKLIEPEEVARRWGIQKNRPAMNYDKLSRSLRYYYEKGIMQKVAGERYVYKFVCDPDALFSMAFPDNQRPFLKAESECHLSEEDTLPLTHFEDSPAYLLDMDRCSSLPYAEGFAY
# Sequence of ELF4 (Q99607 whole entry): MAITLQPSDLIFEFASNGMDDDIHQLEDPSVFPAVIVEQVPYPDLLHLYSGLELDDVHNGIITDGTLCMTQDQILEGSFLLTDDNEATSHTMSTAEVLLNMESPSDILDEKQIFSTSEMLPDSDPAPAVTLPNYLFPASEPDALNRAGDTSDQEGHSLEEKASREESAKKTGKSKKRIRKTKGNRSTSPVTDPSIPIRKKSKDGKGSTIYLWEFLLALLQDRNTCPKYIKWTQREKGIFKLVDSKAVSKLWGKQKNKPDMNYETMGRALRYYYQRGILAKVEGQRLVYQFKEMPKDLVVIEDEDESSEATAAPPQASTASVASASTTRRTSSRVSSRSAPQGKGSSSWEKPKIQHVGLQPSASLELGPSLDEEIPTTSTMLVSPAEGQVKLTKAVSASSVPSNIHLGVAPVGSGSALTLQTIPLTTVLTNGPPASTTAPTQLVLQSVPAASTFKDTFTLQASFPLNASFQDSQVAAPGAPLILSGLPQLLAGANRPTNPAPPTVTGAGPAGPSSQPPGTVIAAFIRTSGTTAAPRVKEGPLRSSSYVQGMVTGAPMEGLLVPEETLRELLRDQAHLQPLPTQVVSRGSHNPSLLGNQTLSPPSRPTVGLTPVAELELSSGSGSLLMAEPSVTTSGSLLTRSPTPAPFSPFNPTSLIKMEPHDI
# Sequence of ELF1 (P32519 whole entry): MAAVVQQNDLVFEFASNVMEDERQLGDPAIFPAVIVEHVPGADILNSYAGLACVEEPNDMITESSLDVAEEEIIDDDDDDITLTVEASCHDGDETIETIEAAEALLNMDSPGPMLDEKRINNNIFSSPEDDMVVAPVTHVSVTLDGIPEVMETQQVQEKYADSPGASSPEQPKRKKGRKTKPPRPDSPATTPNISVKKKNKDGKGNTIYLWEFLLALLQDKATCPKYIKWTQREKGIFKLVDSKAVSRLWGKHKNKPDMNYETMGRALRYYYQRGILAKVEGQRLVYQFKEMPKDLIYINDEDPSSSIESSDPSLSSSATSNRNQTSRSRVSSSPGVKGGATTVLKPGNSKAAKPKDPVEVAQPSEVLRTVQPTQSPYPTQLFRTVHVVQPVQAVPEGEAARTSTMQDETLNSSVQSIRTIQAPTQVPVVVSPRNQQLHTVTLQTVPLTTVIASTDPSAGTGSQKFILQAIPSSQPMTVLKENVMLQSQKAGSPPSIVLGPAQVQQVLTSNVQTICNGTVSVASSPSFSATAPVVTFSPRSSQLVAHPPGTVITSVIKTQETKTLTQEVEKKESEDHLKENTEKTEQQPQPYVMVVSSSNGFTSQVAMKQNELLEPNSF
sequence,measurement,setting,value
ACCCAA,binding signal,FLI1,"1.12 fold enrichment (6-mer frequency, TF over GST control)"
same,binding signal,ELK1,"1.15 fold enrichment (6-mer frequency, TF over GST control)"
same,binding signal,GABPA,"1.18 fold enrichment (6-mer frequency, TF over GST control)"
same,binding signal,ERG,"1.03 fold enrichment (6-mer frequency, TF over GST control)"
same,binding signal,ELF1,"1.16 fold enrichment (6-mer frequency, TF over GST control)"
same,binding signal,SPI1,"1.12 fold enrichment (6-mer frequency, TF over GST control)"
same,binding signal,SPIB,"1.08 fold enrichment (6-mer frequency, TF over GST control)"
same,binding signal,ELK3,"1.03 fold enrichment (6-mer frequency, TF over GST control)"
same,binding signal,FEV,"1.05 fold enrichment (6-mer frequency, TF over GST control)"
same,binding signal,ETV5,"1.08 fold enrichment (6-mer frequency, TF over GST control)"
same,binding signal,SPIC,"1.2 fold enrichment (6-mer frequency, TF over GST control)"
same,binding signal,ELF4,"1.18 fold enrichment (6-mer frequency, TF over GST control)"
same,binding signal,ELK4,"1.08 fold enrichment (6-mer frequency, TF over GST control)"
same,binding signal,ETV2,"1.13 fold enrichment (6-mer frequency, TF over GST control)"
same,binding signal,ELF3,"1.26 fold enrichment (6-mer frequency, TF over GST control)"

# — article PMC7862700, “An all-to-all approach to the identification of sequence-specific readers for epigenetic DNA modifications on cytosine”
